According to PubChem BioAssay AID1159580 (chemical genetic matrix, 2015):
The whole screen tested about 5,500 compounds, of which about 2,000 (36%) were called active. Roughly 18% stayed inconclusive and do not appear here. Cut-off read from the data, not from the text of the source: active = normalized growth mostly below about 0.91 (no sharp cut-off); inconclusive = no clear call, values can overlap the other calls; inactive = mostly above about 0.92. The list shows a part of the results.

Assay: chemical genetic growth profiling, strain panel (AID 1159580);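 note: tested at 20 µM; growth read once vehicle control cultures reached saturation at 30 °C; 1 = growth at the plate median or of vehicle wells; lower values mean less growth of the strain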
Settings: S. cerevisiae deletion strains, growth OD
[1] = locus YAL040C, strain CLN3, stronger effect = lower value
[2] = locus YCL061C, strain MRC1 (second series), stronger effect = lower value
[3] = locus YER002W, strain NOP16, stronger effect = lower value
[4] = locus YMR263W, strain SAP30, stronger effect = lower value
[5] = locus YNL153C, strain GIM3, stronger effect = lower value
[6] = locus YNL175C, strain NOP13, stronger effect = lower value
[7] = locus YNL197C, strain WHI3, stronger effect = lower value
[8] = locus YNL224C, strain SQS1, stronger effect = lower value
[9] = locus YNL322C, strain KRE1, stronger effect = lower value
[10] = locus YOR083W, strain WHI5 (second series), stronger effect = lower value
[11] = locus YPL055C, strain LGE1, stronger effect = lower value
[12] = locus YPL241C, strain CIN2, stronger effect = lower value
[13] = locus YAR019C, strain CDC15, stronger effect = lower value
[14] = locus YBL105C, strain PKC1, stronger effect = lower value
[15] = locus YBR135W, strain CKS1, stronger effect = lower value
[16] = locus YBR136W, strain MEC1, stronger effect = lower value
[17] = locus YBR160W, strain CDC28, stronger effect = lower value
[18] = locus YDL017W, strain CDC7, stronger effect = lower value
[19] = locus YDL028C, strain MPS1, stronger effect = lower value
[20] = locus YDL101C, strain DUN1, stronger effect = lower value
[21] = locus YDL108W, strain KIN28, stronger effect = lower value
[22] = locus YDL132W, strain cdc53, stronger effect = lower value
[23] = locus YDL214C, strain PRR2, stronger effect = lower value
[24] = locus YDR052C, strain DBF4, stronger effect = lower value
[25] = locus YDR054C, strain cdc34, stronger effect = lower value
[26] = locus YDR226W, strain ADK1, stronger effect = lower value
[27] = locus YDR477W, strain SNF1, stronger effect = lower value
[28] = locus YER123W, strain YCK3, stronger effect = lower value
[29] = locus YER133W, strain GLC7, stronger effect = lower value
[30] = locus YFL009W, strain cdc4, stronger effect = lower value
[31] = locus YFL029C, strain CAK1, stronger effect = lower value
[32] = locus YFR003C, strain YPI1, stronger effect = lower value
[33] = locus YFR019W, strain FAB1, stronger effect = lower value
[34] = locus YFR028C, strain CDC14, stronger effect = lower value
[35] = locus YGR040W, strain KSS1, stronger effect = lower value
[36] = locus YGR052W, strain FMP48, stronger effect = lower value
[37] = locus YGR092W, strain DBF2, stronger effect = lower value
[38] = locus YHR030C, strain SLT2, stronger effect = lower value
[39] = locus YHR079C, strain IRE1, stronger effect = lower value
[40] = locus YHR082C, strain KSP1, stronger effect = lower value
[41] = locus YHR205W, strain SCH9, stronger effect = lower value
[42] = locus YIL147C, strain SLN1, stronger effect = lower value
[43] = locus YJL095W, strain BCK1, stronger effect = lower value
[44] = locus YJL128C, strain PBS2, stronger effect = lower value
[45] = locus YJL157C, strain FAR1, stronger effect = lower value
[46] = locus YJR016C, strain ILV3, stronger effect = lower value
[47] = locus YJR066W, strain TOR1 (second series), stronger effect = lower value
[48] = locus YJR066W, strain TOR1, stronger effect = lower value
[49] = locus YKL048C, strain ELM1, stronger effect = lower value
[50] = locus YKL067W, strain YNK1, stronger effect = lower value
[51] = locus YKL101W, strain HSL1, stronger effect = lower value
[52] = locus YKL193C, strain SDS22, stronger effect = lower value
[53] = locus YKL203C, strain TOR2, stronger effect = lower value
[54] = locus YLR113W, strain HOG1, stronger effect = lower value
[55] = locus YLR133W, strain CKI1, stronger effect = lower value
[56] = locus YLR403W, strain SFP1, stronger effect = lower value
[57] = locus YML070W, strain DAK1, stronger effect = lower value
[58] = locus YMR001C, strain CDC5, stronger effect = lower value
[59] = locus YMR205C, strain PFK2 (second series), stronger effect = lower value
[60] = locus YMR277W, strain FCP1, stronger effect = lower value
[61] = locus YNL006W, strain LST8, stronger effect = lower value
[62] = locus YNL020C, strain ARK1, stronger effect = lower value
[63] = locus YNL161W, strain CBK1, stronger effect = lower value
[64] = locus YNL183C, strain NPR1, stronger effect = lower value
[65] = locus YNL207W, strain RIO2, stronger effect = lower value
[66] = locus YNL222W, strain SSU72, stronger effect = lower value
[67] = locus YNL307C, strain MCK1 (second series), stronger effect = lower value
[68] = locus YOL078W, strain AVO1, stronger effect = lower value
[69] = locus YOL136C, strain PFK27, stronger effect = lower value
[70] = locus YOR061W, strain CKA2, stronger effect = lower value
[71] = locus YOR119C, strain RIO1, stronger effect = lower value
[72] = locus YOR231W, strain MKK1, stronger effect = lower value
[73] = locus YOR329C, strain SCD5, stronger effect = lower value
[74] = locus YPL031C, strain PHO85, stronger effect = lower value
[75] = locus YPL153C, strain RAD53, stronger effect = lower value
[76] = locus YPL204W, strain HRR25, stronger effect = lower value
[77] = locus YPL209C, strain IPL1, stronger effect = lower value
[78] = locus YPL256C, strain CLN2, stronger effect = lower value
[79] = locus YPR025C, strain CCL1, stronger effect = lower value
[80] = locus YPR106W, strain ISR1, stronger effect = lower value
[81] = locus YPR111W, strain DBF20, stronger effect = lower value
[82] = strain NNK1, stronger effect = lower value
[83] = strain TSCII, stronger effect = lower value
[84] = locus YAL013W, strain DEP1, stronger effect = lower value
[85] = locus YDR363W, strain ESC2, stronger effect = lower value
[86] = locus YGR078C, strain PAC10, stronger effect = lower value
[87] = locus YMR307W, strain GAS1, stronger effect = lower value

Measured: normalized growth

C#CC(N)CCC(=O)O (stereo not given)
inactive: [1] 1.02 | [2] 1.01 | [3] 1.01 | locus YGR229C, strain SMI1, stronger effect = lower value 1.01 | [4] 1.01 | [5] 1 | [6] 1.02 | [7] 1.02 | [8] 1 | [9] 1.01 | [10] 0.988 | [11] 0.989 | [12] 1.01

S=C(Nc1cc(Cl)c(Cl)cc1Cl)Nc1ccccc1Br
inactive: [13] 0.958 | [14] 0.969 | [15] 0.964 | [16] 0.953 | [17] 0.961 | [18] 0.963 | [19] 0.953 | [20] 0.977 | [21] 0.958 | [22] 0.96 | [23] 0.884 | [24] 0.97 | [25] 0.969 | [26] 0.947 | [27] 0.875 | [28] 0.833 | [29] 0.87 | [30] 0.963 | [31] 0.949 | [32] 0.969 | [33] 0.899 | [34] 0.943 | [35] 0.861 | [36] 0.848 | [37] 0.77 | [39] 0.82 | [40] 0.822 | [41] 0.812 | [42] 0.939 | [43] 0.796 | [44] 0.927 | [45] 0.898 | [46] 0.961 | [47] 0.848 | [48] 0.786 | [49] 0.911 | [50] 0.892 | [51] 0.842 | [52] 0.96 | [53] 0.913 | [55] 0.861 | [56] 0.754 | [57] 0.86 | [58] 0.957 | [59] 0.873 | [60] 0.959 | [61] 0.984 | [62] 0.844 | [63] 0.977 | [64] 0.791 | [65] 0.962 | [66] 0.97 | [67] 0.839 | [68] 0.962 | [69] 0.854 | [70] 0.749 | [71] 0.869 | [72] 0.846 | [73] 0.975 | [74] 0.873 | [75] 0.837 | [76] 0.848 | [77] 0.966 | [79] 0.966 | [80] 0.942 | [81] 0.935 | [82] 0.961 | [83] 0.953
active: [38] 0.67 | [54] 0.828 | [78] 0.809

S=C(NNc1ccccc1)Nc1cc(Cl)ccc1Cl
inactive: [13] 0.963 | [14] 0.958 | [15] 0.96 | [16] 0.962 | [17] 0.963 | [18] 0.962 | [19] 0.97 | [20] 0.963 | [21] 0.974 | [22] 0.959 | [23] 0.953 | [24] 0.966 | [25] 0.939 | [26] 0.985 | [27] 0.945 | [28] 0.921 | [29] 0.958 | [30] 0.974 | [31] 0.95 | [32] 0.961 | [33] 1 | [34] 0.965 | [35] 0.94 | [36] 1.02 | [37] 0.726 | [38] 0.853 | [39] 0.909 | [40] 0.935 | [41] 0.938 | [42] 0.965 | [43] 0.918 | [44] 0.967 | [45] 0.947 | [46] 0.961 | [47] 0.934 | [48] 0.894 | [49] 0.951 | [50] 0.976 | [51] 0.957 | [52] 0.955 | [53] 1 | [54] 0.874 | [55] 0.955 | [56] 0.936 | [57] 0.948 | [58] 0.959 | [59] 0.98 | [60] 0.957 | [61] 0.971 | [62] 0.964 | [63] 0.956 | [64] 0.957 | [65] 0.946 | [66] 0.957 | [67] 0.914 | [68] 0.958 | [69] 0.953 | [70] 0.909 | [71] 0.958 | [72] 0.928 | [73] 0.952 | [74] 0.925 | [75] 0.922 | [76] 0.938 | [77] 0.964 | [78] 0.893 | [79] 0.96 | [80] 0.964 | [81] 0.973 | [82] 0.964 | [83] 0.957

NC(CCCP(=O)(O)O)C(=O)O (stereo not given)
inactive: [84] 0.993 | [1] 1.01 | [2] 1 | [85] 1.09 | [3] 0.993 | [86] 1.02 | [4] 1 | [87] 0.982 | [6] 1.01 | [7] 1 | [8] 1.02 | [9] 1 | [10] 1.01 | [11] 0.977 | [12] 0.993

O=C1NC(c2cccc([N+](=O)[O-])c2)=CCN1c1ccccc1O
inactive: [84] 0.998 | [1] 0.994 | [2] 1.01 | [85] 1.01 | [3] 1 | [86] 1.02 | locus YJR075W, strain HOC1, stronger effect = lower value 1.01 | [4] 1 | [87] 1 | [5] 1.05 | [6] 1 | [7] 1.01 | [8] 0.995 | [9] 0.998 | [10] 1.01
